# Experimental data published in PubChem BioAssay AID1159580 (chemical genetic matrix, 2015).
# The whole screen tested about 5,500 compounds, of which about 2,000 (36%) were called active. Not shown: some 18% with an inconclusive outcome. This is one part of the list. Values without a mark were called inactive. Cut-off read from the data, not from the text of the source: active = normalized growth mostly below about 0.91 (no sharp cut-off); inconclusive = no clear call, values can overlap the other calls; inactive = mostly above about 0.92.
# Test: chemical genetic growth profiling, strain panel (AID 1159580);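 note: tested at 20 µM; growth read once vehicle control cultures reached saturation at 30 °C; 1 = growth at the plate median or of vehicle wells; lower values mean less growth of the strain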
# Conditions: S. cerevisiae deletion strains, growth OD
# [1] = locus YAR019C, strain CDC15, hits give low values
# [2] = locus YBL105C, strain PKC1, hits give low values
# [3] = locus YBR135W, strain CKS1, hits give low values
# [4] = locus YBR136W, strain MEC1, hits give low values
# [5] = locus YBR160W, strain CDC28, hits give low values
# [6] = locus YDL017W, strain CDC7, hits give low values
# [7] = locus YDL028C, strain MPS1, hits give low values
# [8] = locus YDL101C, strain DUN1, hits give low values
# [9] = locus YDL108W, strain KIN28, hits give low values
# [10] = locus YDL214C, strain PRR2, hits give low values
# [11] = locus YDR052C, strain DBF4, hits give low values
# [12] = locus YDR226W, strain ADK1, hits give low values
# [13] = locus YDR477W, strain SNF1, hits give low values
# [14] = locus YER123W, strain YCK3, hits give low values
# [15] = locus YER133W, strain GLC7, hits give low values
# [16] = locus YFL009W, strain cdc4, hits give low values
# [17] = locus YFL029C, strain CAK1, hits give low values
# [18] = locus YFR003C, strain YPI1, hits give low values
# [19] = locus YFR019W, strain FAB1, hits give low values
# [20] = locus YFR028C, strain CDC14, hits give low values
# [21] = locus YGR040W, strain KSS1, hits give low values
# [22] = locus YGR052W, strain FMP48, hits give low values
# [23] = locus YGR092W, strain DBF2, hits give low values
# [24] = locus YHR030C, strain SLT2, hits give low values
# [25] = locus YHR079C, strain IRE1, hits give low values
# [26] = locus YHR082C, strain KSP1, hits give low values
# [27] = locus YHR205W, strain SCH9, hits give low values
# [28] = locus YIL147C, strain SLN1, hits give low values
# [29] = locus YJL095W, strain BCK1, hits give low values
# [30] = locus YJL128C, strain PBS2, hits give low values
# [31] = locus YJL157C, strain FAR1, hits give low values
# [32] = locus YJR016C, strain ILV3, hits give low values
# [33] = locus YJR066W, strain TOR1 (second series), hits give low values
# [34] = locus YJR066W, strain TOR1, hits give low values
# [35] = locus YKL048C, strain ELM1, hits give low values
# [36] = locus YKL067W, strain YNK1, hits give low values
# [37] = locus YKL101W, strain HSL1, hits give low values
# [38] = locus YKL193C, strain SDS22, hits give low values
# [39] = locus YKL203C, strain TOR2, hits give low values
# [40] = locus YLR113W, strain HOG1, hits give low values
# [41] = locus YLR133W, strain CKI1, hits give low values
# [42] = locus YLR403W, strain SFP1, hits give low values
# [43] = locus YML070W, strain DAK1, hits give low values
# [44] = locus YMR001C, strain CDC5, hits give low values
# [45] = locus YMR205C, strain PFK2 (second series), hits give low values
# [46] = locus YMR277W, strain FCP1, hits give low values
# [47] = locus YNL006W, strain LST8, hits give low values
# [48] = locus YNL020C, strain ARK1, hits give low values
# [49] = locus YNL161W, strain CBK1, hits give low values
# [50] = locus YNL183C, strain NPR1, hits give low values
# [51] = locus YNL222W, strain SSU72, hits give low values
# [52] = locus YNL307C, strain MCK1 (second series), hits give low values
# [53] = locus YOL078W, strain AVO1, hits give low values
# [54] = locus YOL136C, strain PFK27, hits give low values
# [55] = locus YOR061W, strain CKA2, hits give low values
# [56] = locus YOR119C, strain RIO1, hits give low values
# [57] = locus YOR231W, strain MKK1, hits give low values
# [58] = locus YOR329C, strain SCD5, hits give low values
# [59] = locus YPL031C, strain PHO85, hits give low values
# [60] = locus YPL153C, strain RAD53, hits give low values
# [61] = locus YPL204W, strain HRR25, hits give low values
# [62] = locus YPL209C, strain IPL1, hits give low values
# [63] = locus YPL256C, strain CLN2, hits give low values
# [64] = locus YPR025C, strain CCL1, hits give low values
# [65] = locus YPR106W, strain ISR1, hits give low values
# [66] = locus YPR111W, strain DBF20, hits give low values
# [67] = strain TSCII, hits give low values
# [68] = locus YDL132W, strain cdc53, hits give low values
# [69] = locus YDR054C, strain cdc34, hits give low values
# [70] = locus YNL207W, strain RIO2, hits give low values
# [71] = strain NNK1, hits give low values
compound,measurement,setting,value
CC(C)(C)c1cc(C(=O)/C(C#N)=N\Nc2ccc(Cl)cc2)no1,normalized growth,[1],0.959
same,normalized growth,[2],0.974
same,normalized growth,[3],0.952
same,normalized growth,[4],0.963
same,normalized growth,[5],0.966
same,normalized growth,[6],0.96
same,normalized growth,[7],0.95
same,normalized growth,[8],0.979
same,normalized growth,[9],0.962
same,normalized growth,[10],0.253 (active)
same,normalized growth,[11],0.967
same,normalized growth,[12],0.952
same,normalized growth,[13],0.229 (active)
same,normalized growth,[14],0.146 (active)
same,normalized growth,[15],0.326 (active)
same,normalized growth,[16],0.907
same,normalized growth,[17],0.95
same,normalized growth,[18],0.96
same,normalized growth,[19],0.116 (active)
same,normalized growth,[20],0.958
same,normalized growth,[21],0.321 (active)
same,normalized growth,[22],0.281 (active)
same,normalized growth,[23],0.0911 (active)
same,normalized growth,[24],0.212 (active)
same,normalized growth,[25],0.106 (active)
same,normalized growth,[26],0.154 (active)
same,normalized growth,[27],0.043 (active)
same,normalized growth,[28],0.957
same,normalized growth,[29],0.145 (active)
same,normalized growth,[30],0.396 (active)
same,normalized growth,[31],0.165 (active)
same,normalized growth,[32],0.914
same,normalized growth,[33],0.237 (active)
same,normalized growth,[34],0.169 (active)
same,normalized growth,[35],0.172 (active)
same,normalized growth,[36],0.213 (active)
same,normalized growth,[37],0.106 (active)
same,normalized growth,[38],0.959
same,normalized growth,[39],0.284 (active)
same,normalized growth,[40],0.156 (active)
same,normalized growth,[41],0.112 (active)
same,normalized growth,[42],0.149 (active)
same,normalized growth,[43],0.137 (active)
same,normalized growth,[44],0.958
same,normalized growth,[45],0.137 (active)
same,normalized growth,[46],0.953
same,normalized growth,[47],0.981
same,normalized growth,[48],0.119 (active)
same,normalized growth,[49],0.96
same,normalized growth,[50],0.294 (active)
same,normalized growth,[51],0.966
same,normalized growth,[52],0.0976 (active)
same,normalized growth,[53],0.922
same,normalized growth,[54],0.191 (active)
same,normalized growth,[55],0.103 (active)
same,normalized growth,[56],0.337 (active)
same,normalized growth,[57],0.0922 (active)
same,normalized growth,[58],0.975
same,normalized growth,[59],0.105 (active)
same,normalized growth,[60],0.115 (active)
same,normalized growth,[61],0.115 (active)
same,normalized growth,[62],0.97
same,normalized growth,[63],0.146 (active)
same,normalized growth,[64],0.961
same,normalized growth,[65],0.842 (active)
same,normalized growth,[66],0.874
same,normalized growth,[67],0.948
N#C/C(=N/Nc1ccc(Cl)cc1)C(N)=S,normalized growth,[1],0.44 (active)
same,normalized growth,[2],0.434 (active)
same,normalized growth,[3],0.529 (active)
same,normalized growth,[4],0.513 (active)
same,normalized growth,[5],0.515 (active)
same,normalized growth,[6],0.616 (active)
same,normalized growth,[7],0.647 (active)
same,normalized growth,[8],0.345 (active)
same,normalized growth,[9],0.617 (active)
same,normalized growth,[68],0.43 (active)
same,normalized growth,[10],0.176 (active)
same,normalized growth,[11],0.825 (active)
same,normalized growth,[69],0.325 (active)
same,normalized growth,[12],0.57 (active)
same,normalized growth,[13],0.155 (active)
same,normalized growth,[14],0.197 (active)
same,normalized growth,[15],0.194 (active)
same,normalized growth,[16],0.468 (active)
same,normalized growth,[17],0.467 (active)
same,normalized growth,[18],0.644 (active)
same,normalized growth,[19],0.182 (active)
same,normalized growth,[20],0.577 (active)
same,normalized growth,[21],0.179 (active)
same,normalized growth,[22],0.204 (active)
same,normalized growth,[23],0.15 (active)
same,normalized growth,[24],0.208 (active)
same,normalized growth,[25],0.145 (active)
same,normalized growth,[26],0.206 (active)
same,normalized growth,[27],0.226 (active)
same,normalized growth,[28],0.627 (active)
same,normalized growth,[29],0.186 (active)
same,normalized growth,[30],0.628 (active)
same,normalized growth,[31],0.172 (active)
same,normalized growth,[32],0.574 (active)
same,normalized growth,[33],0.234 (active)
same,normalized growth,[34],0.244 (active)
same,normalized growth,[35],0.327 (active)
same,normalized growth,[36],0.167 (active)
same,normalized growth,[37],0.212 (active)
same,normalized growth,[38],0.42 (active)
same,normalized growth,[39],0.217 (active)
same,normalized growth,[40],0.275 (active)
same,normalized growth,[41],0.205 (active)
same,normalized growth,[42],0.175 (active)
same,normalized growth,[43],0.183 (active)
same,normalized growth,[44],0.475 (active)
same,normalized growth,[45],0.236 (active)
same,normalized growth,[46],0.352 (active)
same,normalized growth,[47],0.452 (active)
same,normalized growth,[48],0.182 (active)
same,normalized growth,[49],0.427 (active)
same,normalized growth,[50],0.185 (active)
same,normalized growth,[70],0.515 (active)
same,normalized growth,[51],0.428 (active)
same,normalized growth,[52],0.177 (active)
same,normalized growth,[53],0.483 (active)
same,normalized growth,[54],0.199 (active)
same,normalized growth,[55],0.23 (active)
same,normalized growth,[56],0.225 (active)
same,normalized growth,[57],0.171 (active)
same,normalized growth,[58],0.515 (active)
same,normalized growth,[59],0.207 (active)
same,normalized growth,[60],0.193 (active)
same,normalized growth,[61],0.203 (active)
same,normalized growth,[62],0.601 (active)
same,normalized growth,[63],0.231 (active)
same,normalized growth,[64],0.611 (active)
same,normalized growth,[65],0.475 (active)
same,normalized growth,[66],0.583 (active)
same,normalized growth,[71],0.471 (active)
same,normalized growth,[67],0.495 (active)
N#CC(C#N)=NNc1ccc(-n2ccc(C(F)(F)F)n2)cc1,normalized growth,[1],0.871 (active)
same,normalized growth,[2],0.899 (active)
same,normalized growth,[3],0.893 (active)
same,normalized growth,[4],0.905
same,normalized growth,[5],0.902
same,normalized growth,[6],0.926
same,normalized growth,[7],0.923
same,normalized growth,[8],0.88 (active)
same,normalized growth,[9],0.907
same,normalized growth,[68],0.76 (active)
same,normalized growth,[10],0.348 (active)
same,normalized growth,[11],0.876 (active)
same,normalized growth,[69],0.607 (active)
same,normalized growth,[12],0.917
same,normalized growth,[13],0.368 (active)
same,normalized growth,[14],0.208 (active)
same,normalized growth,[15],0.422 (active)
same,normalized growth,[16],0.876 (active)
same,normalized growth,[17],0.853 (active)
same,normalized growth,[18],0.927
same,normalized growth,[19],0.199 (active)
same,normalized growth,[20],0.899
same,normalized growth,[21],0.48 (active)
same,normalized growth,[22],0.31 (active)
same,normalized growth,[23],0.176 (active)
same,normalized growth,[24],0.131 (active)
same,normalized growth,[25],0.175 (active)
same,normalized growth,[26],0.271 (active)
same,normalized growth,[27],0.595
same,normalized growth,[28],0.928
same,normalized growth,[29],0.204 (active)
same,normalized growth,[30],0.915
same,normalized growth,[31],0.329 (active)
same,normalized growth,[32],0.895 (active)
same,normalized growth,[33],0.225 (active)
same,normalized growth,[34],0.201 (active)
same,normalized growth,[35],0.321 (active)
same,normalized growth,[36],0.403 (active)
same,normalized growth,[37],0.349 (active)
same,normalized growth,[38],0.875 (active)
same,normalized growth,[39],0.283 (active)
same,normalized growth,[40],0.207 (active)
same,normalized growth,[41],0.383 (active)
same,normalized growth,[42],0.448 (active)
same,normalized growth,[43],0.229 (active)
same,normalized growth,[44],0.883 (active)
same,normalized growth,[45],0.433 (active)
same,normalized growth,[46],0.865 (active)
same,normalized growth,[47],0.914
same,normalized growth,[48],0.349 (active)
same,normalized growth,[49],0.884 (active)
same,normalized growth,[50],0.292 (active)
same,normalized growth,[70],0.875 (active)
same,normalized growth,[51],0.861 (active)
same,normalized growth,[52],0.379 (active)
same,normalized growth,[53],0.739 (active)
same,normalized growth,[54],0.202 (active)
same,normalized growth,[55],0.568 (active)
same,normalized growth,[56],0.419 (active)
same,normalized growth,[57],0.156 (active)
same,normalized growth,[58],0.924
same,normalized growth,[59],0.273 (active)
same,normalized growth,[60],0.157 (active)
same,normalized growth,[61],0.183 (active)
same,normalized growth,[62],0.897 (active)
same,normalized growth,[63],0.178 (active)
same,normalized growth,[64],0.89 (active)
same,normalized growth,[65],0.902
same,normalized growth,[66],0.878
same,normalized growth,[71],0.866 (active)
same,normalized growth,[67],0.861 (active)
